Activity calls are given as the source filed them. How the source made its calls: active means hit-call score of the fitted dose curve at least 0.9, where 1 is the maximum; inactive means score below 0.9.
read-out: Monokine induced gamma interferon (MIG), CXCL9 (gene 4283); assay: BSK_BE3C_MIG: BioMAP Diversity Plus: BE3C Assay for Monokine induced gamma interferon (MIG) Biomarker Activity (AID 2283035); details: primary human bronchial epithelial cells; actives raise or lower the signal
Method: BSK_BE3C is a cell-based, multiplexed-readout assay that uses bronchial epithelial cell, a human lung primary cell, with measurements taken at 24 hours after chemical dosing in a 96-well plate.BSK_BE3C_MIG is an assay component measured in the BSK_BE3C assay. It measures MIG antibody related to regulation of gene expression using ELISA technology.Data from the assay component BSK_BE3C_MIG was analyzed into 1 assay endpoint. This assay endpoint, BSK_BE3C_MIG, was analyzed with bidirectional fitting relative to DMSO as the negative control and baseline of activity. Using a type of binding reporter, gain or loss-of-signal activity can be used to understand changes in the signaling as they relate to the gene CXCL9. Furthermore, this assay endpoint can be referred to as a primary readout, because this assay has produced multiple assay endpoints where this one serves a signaling function. To generalize the intended target to other relatable targets, this assay endpoint is annotated to the cytokine intended target family, where the subfamily is chemotactic factor.
The levels of cell surface (or secreted, indicated by the prefix "s") biomarker endpoints were measured by ELISA. Overt cytotoxicity to cells in confluent adherent cultures (all systems other than the BT system) was assessed by measuring total protein levels using sulforhodamine B (SRB) staining in parallel cultures at the time of biomarker measurements, indicated as SRB endpoints. For proliferation assays for adherent cell types, individual cell types are cultured at sub-confluence and relative cell numbers quantified by SRB staining at time points optimized for each system (48 h: 3C and CASM3C systems; 72 h: BT and HDF3CGF systems; 96 h: SAg system). SRB was performed by staining cells with 0.1% SRB after fixation with 10% TCA and reading wells at 560 nm.Viability and proliferation of PBMC (T cells) was quantified by Alamar Blue reduction for the SAg and BT systems. For PBMC viability (referred to as PBMC Cytotoxicity within the assay endpoint names), cells were plated (75,000/well in a 96-well plate) and then chemical samples added for 1 h before addition of activators, SEB and TSST-1 (20 ng/mL final concentration each). Cells were incubated for 90 h. Then, Alamar Blue (20 uL/well) (Invitrogen, Cat DAL1100) was added for 6 h, and the plates were read with a fluorescence microplate reader at 546/580 nm (excitation/emission). For PBMC proliferation, cells were plated and activated as above but incubated for only 16 h prior to addition of Alamar Blue. Plates were read after 6 h.

Q: For CCNc1nc(N)nc(Cl)n1, which outcome is on record?
A: Its outcome is “inactive”.

Q: How did the outcome turn out when C=CCOC(Cn1ccnc1)c1ccc(Cl)cc1Cl (stereo not given) was run?
A: Its outcome is “inactive”.

Q: For S=C(S)NCCNC(=S)S.[Mn+2].[S-]C([S-])=NCCN=C([S-])[S-].[Zn+2], which outcome is on record?
A: The outcome was “inactive”.

Q: Which outcome does the source give for CCCCC(CC)COC(=O)c1ccccc1C(=O)O (stereo not given) here?
A: The outcome was “inactive”.

Q: Which AC50 does the source give for CCCN(CCC)c1c([N+](=O)[O-])cc(C(F)(F)F)c(N)c1[N+](=O)[O-] here?
A: Its AC50 is 22.9 µM (active).

Q: Which outcome does the source give for COc1c(Cl)ccc(Cl)c1C(=O)O here?
A: The outcome was “inactive”.

Q: CN(C)C(=O)Nc1ccc(Cl)c(Cl)c1 was tested. Which outcome did it give?
A: Its outcome is “inactive”.

Q: For O=C(Nc1ccc([N+](=O)[O-])cc1Cl)c1cc(Cl)ccc1O, which AC50 is on record?
A: Its AC50 is 0.148 µM (active).

Q: How did the outcome turn out when COC(=O)CSc1cc(N=c2sc(=O)n3n2CCCC3)c(F)cc1Cl was run?
A: Its outcome is “inactive”.

Q: How did the outcome turn out when CCC(C)OC(=O)N1CCCCC1CCO (stereo not given) was run?
A: The outcome was “inactive”.

Q: With O=C(c1ccccc1)C1CCCCC1 as the compound, how does the outcome read?
A: Its outcome is “inactive”.

Q: With COC(=O)c1ccccc1C(=O)O as the compound, how does the outcome read?
A: Its outcome is “inactive”.

Q: For CCOC(=O)NCCOc1ccc(Oc2ccccc2)cc1, which outcome is on record?
A: The outcome was “inactive”.

Q: Which outcome does the source give for O=C(c1ccc(O)cc1O)c1ccc(O)cc1O here?
A: The outcome was “inactive”.

Q: With CCOC(=O)C(C)Oc1ccc(Oc2nc3ccc(Cl)cc3o2)cc1 (stereo not given) as the compound, how does the outcome read?
A: The outcome was “inactive”.

Q: With OB(O)O as the compound, how does the outcome read?
A: The outcome was “inactive”.

Q: Which outcome does the source give for N[C@@H](Cc1cc(I)c(Oc2ccc(O)c(I)c2)c(I)c1)C(=O)O here?
A: Its outcome is “inactive”.

Q: Which outcome does the source give for c1ccc(Nc2ccccc2)cc1 here?
A: The outcome was “inactive”.

Q: Which outcome does the source give for CCCOC(=O)NCCCN(C)C here?
A: The outcome was “inactive”.

Q: With CC(C)CCCCCCc1ccc(O)cc1 as the compound, how does the AC50 read?
A: Its AC50 is 33.4 µM (active).

Q: For CC(C)(c1ccc(O)cc1)c1ccc(O)cc1, which outcome is on record?
A: Its outcome is “inactive”.

Q: How did the outcome turn out when Cc1nn(C)c(Oc2ccccc2)c1C=NOCc1ccc(C(=O)OC(C)(C)C)cc1 was run?
A: The outcome was “inactive”.

Q: Which outcome does the source give for CCOC(=O)c1ccc(O)cc1 here?
A: Its outcome is “inactive”.

Q: For CCCCOC(=O)[C@@H](C)Oc1ccc(Oc2ccc(C(F)(F)F)cn2)cc1, which outcome is on record?
A: The outcome was “inactive”.

Q: With CC1(C)C(C=C(Cl)Cl)C1C(=O)OCc1cccc(Oc2ccccc2)c1 (stereo not given) as the compound, how does the outcome read?
A: Its outcome is “inactive”.

Q: For C#CCOC(=O)[C@@H](C)Oc1ccc(Oc2ncc(Cl)cc2F)cc1, which outcome is on record?
A: Its outcome is “inactive”.

Q: For COC(=O)c1cccc(C)c1S(=O)(=O)NC(=O)Nc1nc(OCC(F)(F)F)nc(N(C)C)n1, which outcome is on record?
A: Its outcome is “inactive”.

Q: With c1ccc2[nH]c(-c3cscn3)nc2c1 as the compound, how does the outcome read?
A: Its outcome is “inactive”.

Q: Which outcome does the source give for CCN(Cc1c(F)cccc1Cl)c1c([N+](=O)[O-])cc(C(F)(F)F)cc1[N+](=O)[O-] here?
A: Its outcome is “inactive”.

Q: For COC(=O)c1c(Cl)nn(C)c1S(=O)(=O)NC(=O)Nc1nc(OC)cc(OC)n1, which outcome is on record?
A: Its outcome is “inactive”.

Q: With C[C@]12CC[C@@H]3c4ccc(O)cc4C[C@@H](CCCCCCCCCS(=O)CCCC(F)(F)C(F)(F)F)[C@H]3[C@@H]1CC[C@@H]2O (stereo not given in full) as the compound, how does the outcome read?
A: Its outcome is “inactive”.

Q: How did the outcome turn out when CCCCOCCOCCOCc1cc2c(cc1CCC)OCO2 was run?
A: Its outcome is “inactive”.

Q: Which outcome does the source give for O=C(O)c1ccccc1 here?
A: The outcome was “inactive”.

Q: COC(=O)c1ccc(I)cc1S(=O)(=O)NC(=O)Nc1nc(C)nc(OC)n1 was tested. Which outcome did it give?
A: Its outcome is “inactive”.

Q: S=C([S-])NCCNC(=S)[S-].[Mn+2] was tested. Which outcome did it give?
A: The outcome was “inactive”.

Q: For CC(C)(C)[C@@H](O)[C@@H](Cc1ccc(Cl)cc1)n1cncn1, which outcome is on record?
A: The outcome was “inactive”.

Q: COCCO was tested. Which outcome did it give?
A: Its outcome is “inactive”.

Q: COC(=O)c1ccccc1S(=O)(=O)NC(=O)Nc1nc(OC(F)F)cc(OC(F)F)n1 was tested. Which outcome did it give?
A: Its outcome is “inactive”.

Q: For C[C@]12C[C@H](O)[C@H]3[C@@H](CCC4=CC(=O)CC[C@@]43C)[C@@H]1CC[C@@H]2C(=O)CO, which outcome is on record?
A: Its outcome is “inactive”.

Q: Which outcome does the source give for CCN(CC)C(=O)c1cccc(C)c1 here?
A: Its outcome is “inactive”.

— PubChem BioAssay (EPA / NIEHS)
